Measured values taken from article PMC7862700, “An all-to-all approach to the identification of sequence-specific readers for epigenetic DNA modifications on cytosine”.

What was measured:
Assay in all cases: DAPPL (digital affinity profiling via proximity ligation, sequencing); 10 mM Tris-HCl pH 7.5, 50 mM NaCl, 1 mM DTT, 4% glycerol, room temperature, 30 min; GST-TFs on glutathione beads, 16-mer random dsDNA library, 0.1% formaldehyde crosslink after washing; high values mean tight binding
Settings in all cases: protein: recombinant; tags: N-terminal GST; dsDNA, one strand shown
ERG = target: T1, ERG (Homo sapiens, UniProt P11308 1-479)
T1 sequence: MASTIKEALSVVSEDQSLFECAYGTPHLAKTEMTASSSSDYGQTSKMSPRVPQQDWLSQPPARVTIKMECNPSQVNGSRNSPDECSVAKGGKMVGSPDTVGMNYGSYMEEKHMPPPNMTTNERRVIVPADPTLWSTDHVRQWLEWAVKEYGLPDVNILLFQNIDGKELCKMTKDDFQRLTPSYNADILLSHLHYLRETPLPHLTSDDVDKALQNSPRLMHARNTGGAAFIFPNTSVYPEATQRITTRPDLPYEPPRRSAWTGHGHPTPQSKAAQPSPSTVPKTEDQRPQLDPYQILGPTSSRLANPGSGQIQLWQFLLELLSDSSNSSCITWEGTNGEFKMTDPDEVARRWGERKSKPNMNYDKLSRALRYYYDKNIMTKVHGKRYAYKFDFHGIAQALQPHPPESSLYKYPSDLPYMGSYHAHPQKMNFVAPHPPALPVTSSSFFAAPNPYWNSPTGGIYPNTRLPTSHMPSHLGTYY
How it was run: (§1)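 Beads coated with glutathione captured GST-fused human transcription factors that had been expressed in yeast, and the factors were then given DNA barcodes and pooled with a tag-only sample. The pools were incubated with 200 nmole of a random double-stranded 16-mer DNA library in Tris/NaCl/DTT/glycerol buffer for 30 min at room temperature, washed, crosslinked with 0.1% formaldehyde and proximity-ligated with BsaI/T4 ligase at 37 °C for 1 h. PCR amplification and Illumina NextSeq500 sequencing came last. Binding signal is each hexamer's read frequency for a factor divided by its frequency for the tag-only sample.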

EHF = target: T2, EHF (Homo sapiens, UniProt Q9NZC4 1-300)
T2 sequence: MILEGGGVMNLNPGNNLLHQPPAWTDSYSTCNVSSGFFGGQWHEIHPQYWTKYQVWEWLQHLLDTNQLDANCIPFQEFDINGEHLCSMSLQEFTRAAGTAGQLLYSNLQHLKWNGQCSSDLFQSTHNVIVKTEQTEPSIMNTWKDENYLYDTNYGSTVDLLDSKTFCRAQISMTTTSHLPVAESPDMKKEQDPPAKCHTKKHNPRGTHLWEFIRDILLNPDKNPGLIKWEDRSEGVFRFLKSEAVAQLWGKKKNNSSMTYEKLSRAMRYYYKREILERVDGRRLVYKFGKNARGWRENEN
How it was run: as §1

ELK3 = target: T3, ELK3 (Homo sapiens, UniProt P41970 1-407)
T3 sequence: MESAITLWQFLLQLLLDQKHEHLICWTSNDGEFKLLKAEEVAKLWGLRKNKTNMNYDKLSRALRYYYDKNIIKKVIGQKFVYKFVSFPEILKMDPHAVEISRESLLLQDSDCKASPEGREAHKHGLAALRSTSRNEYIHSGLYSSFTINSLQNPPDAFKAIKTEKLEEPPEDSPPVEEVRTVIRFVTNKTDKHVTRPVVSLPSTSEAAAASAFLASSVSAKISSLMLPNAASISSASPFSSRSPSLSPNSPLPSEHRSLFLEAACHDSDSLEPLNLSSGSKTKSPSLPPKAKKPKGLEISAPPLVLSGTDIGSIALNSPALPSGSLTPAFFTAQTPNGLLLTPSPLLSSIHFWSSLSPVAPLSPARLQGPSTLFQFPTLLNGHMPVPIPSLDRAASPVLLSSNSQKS
How it was run: as §1

ETV5 = ETV5 (Homo sapiens, UniProt P41161 1-510)
ETV5, sequence (P41161 whole entry): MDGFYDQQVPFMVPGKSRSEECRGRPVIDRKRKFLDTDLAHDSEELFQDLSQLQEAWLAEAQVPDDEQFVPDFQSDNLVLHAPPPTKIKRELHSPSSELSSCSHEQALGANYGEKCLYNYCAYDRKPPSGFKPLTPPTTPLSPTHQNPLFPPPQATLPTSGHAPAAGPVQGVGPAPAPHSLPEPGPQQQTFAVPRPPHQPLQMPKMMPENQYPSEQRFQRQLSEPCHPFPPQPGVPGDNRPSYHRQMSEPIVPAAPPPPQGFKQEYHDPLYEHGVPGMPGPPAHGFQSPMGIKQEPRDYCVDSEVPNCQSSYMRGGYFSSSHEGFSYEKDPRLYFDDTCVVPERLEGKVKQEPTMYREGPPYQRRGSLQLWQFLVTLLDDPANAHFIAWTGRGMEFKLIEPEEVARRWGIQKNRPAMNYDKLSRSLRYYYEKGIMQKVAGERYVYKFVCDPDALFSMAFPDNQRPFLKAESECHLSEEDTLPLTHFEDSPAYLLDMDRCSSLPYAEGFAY
How it was run: as §1

SPIC = target: T4, SPIC (Homo sapiens, UniProt Q8N5J4 1-248)
T4 sequence: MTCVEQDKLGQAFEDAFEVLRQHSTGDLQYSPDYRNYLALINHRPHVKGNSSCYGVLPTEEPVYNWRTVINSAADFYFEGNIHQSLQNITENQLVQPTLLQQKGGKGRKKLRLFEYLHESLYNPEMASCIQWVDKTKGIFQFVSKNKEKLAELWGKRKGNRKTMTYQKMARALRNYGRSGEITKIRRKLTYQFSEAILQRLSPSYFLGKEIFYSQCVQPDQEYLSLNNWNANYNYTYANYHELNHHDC
How it was run: as §1

ERF = target: T5, ERF (Homo sapiens, UniProt P50548 1-548)
T5 sequence: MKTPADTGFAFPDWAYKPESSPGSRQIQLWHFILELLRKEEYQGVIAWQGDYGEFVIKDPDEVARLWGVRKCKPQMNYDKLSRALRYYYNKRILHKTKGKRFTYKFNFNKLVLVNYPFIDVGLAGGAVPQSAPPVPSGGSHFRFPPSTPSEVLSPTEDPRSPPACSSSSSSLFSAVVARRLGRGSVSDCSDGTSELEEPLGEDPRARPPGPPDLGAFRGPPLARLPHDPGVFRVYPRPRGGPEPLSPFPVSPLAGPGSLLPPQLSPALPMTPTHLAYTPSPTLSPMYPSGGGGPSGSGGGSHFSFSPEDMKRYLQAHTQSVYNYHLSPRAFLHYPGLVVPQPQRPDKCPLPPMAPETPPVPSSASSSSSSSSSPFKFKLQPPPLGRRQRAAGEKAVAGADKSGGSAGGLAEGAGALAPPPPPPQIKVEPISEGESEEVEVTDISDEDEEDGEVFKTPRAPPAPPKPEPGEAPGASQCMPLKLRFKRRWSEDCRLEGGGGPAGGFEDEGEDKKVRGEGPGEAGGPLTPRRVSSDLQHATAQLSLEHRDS
How it was run: as §1

ELK1 = target: T6, ELK1 (Homo sapiens, UniProt P19419 1-428)
T6 sequence: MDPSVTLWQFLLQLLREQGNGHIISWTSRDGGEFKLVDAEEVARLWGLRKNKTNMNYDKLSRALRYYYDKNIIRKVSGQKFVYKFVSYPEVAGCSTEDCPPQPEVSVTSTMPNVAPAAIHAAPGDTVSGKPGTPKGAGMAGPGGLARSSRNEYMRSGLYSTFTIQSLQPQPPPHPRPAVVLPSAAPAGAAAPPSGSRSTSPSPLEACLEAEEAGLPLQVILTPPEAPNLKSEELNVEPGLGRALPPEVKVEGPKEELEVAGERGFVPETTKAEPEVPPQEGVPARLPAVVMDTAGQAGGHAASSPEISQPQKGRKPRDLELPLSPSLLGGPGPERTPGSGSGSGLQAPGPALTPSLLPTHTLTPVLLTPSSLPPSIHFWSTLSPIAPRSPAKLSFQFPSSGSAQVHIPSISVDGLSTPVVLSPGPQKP
How it was run: as §1

ELF1 = ELF1 (Homo sapiens, UniProt P32519 1-619)
ELF1, sequence (P32519 whole entry): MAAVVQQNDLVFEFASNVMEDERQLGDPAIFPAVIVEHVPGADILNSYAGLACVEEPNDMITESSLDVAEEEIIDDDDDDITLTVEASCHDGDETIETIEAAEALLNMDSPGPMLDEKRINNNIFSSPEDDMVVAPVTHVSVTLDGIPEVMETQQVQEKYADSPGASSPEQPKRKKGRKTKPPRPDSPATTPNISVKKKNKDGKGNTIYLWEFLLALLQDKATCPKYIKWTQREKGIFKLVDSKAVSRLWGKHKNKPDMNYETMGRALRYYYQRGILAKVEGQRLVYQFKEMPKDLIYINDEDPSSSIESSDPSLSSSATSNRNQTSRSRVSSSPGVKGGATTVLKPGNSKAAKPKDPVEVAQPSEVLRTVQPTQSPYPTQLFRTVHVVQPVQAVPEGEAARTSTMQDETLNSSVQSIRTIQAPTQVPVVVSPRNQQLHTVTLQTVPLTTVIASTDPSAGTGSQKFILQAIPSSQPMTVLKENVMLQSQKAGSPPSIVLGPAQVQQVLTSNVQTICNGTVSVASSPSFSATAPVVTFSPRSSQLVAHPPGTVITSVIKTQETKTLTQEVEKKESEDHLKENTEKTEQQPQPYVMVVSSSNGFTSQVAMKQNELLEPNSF
How it was run: as §1

SPIB = SPIB (Homo sapiens, UniProt Q01892 1-262)
SPIB, sequence (Q01892 whole entry): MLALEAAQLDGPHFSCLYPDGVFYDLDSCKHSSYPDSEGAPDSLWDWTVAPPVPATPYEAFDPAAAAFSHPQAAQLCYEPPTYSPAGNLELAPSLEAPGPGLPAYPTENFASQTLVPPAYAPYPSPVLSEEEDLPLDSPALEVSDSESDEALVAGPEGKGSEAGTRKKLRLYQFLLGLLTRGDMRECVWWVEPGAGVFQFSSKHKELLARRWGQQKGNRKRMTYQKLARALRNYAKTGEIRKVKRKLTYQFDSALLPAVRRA
How it was run: as §1

ELK4 = target: T7, ELK4 (Homo sapiens, UniProt P28324-2 1-405)
T7 sequence: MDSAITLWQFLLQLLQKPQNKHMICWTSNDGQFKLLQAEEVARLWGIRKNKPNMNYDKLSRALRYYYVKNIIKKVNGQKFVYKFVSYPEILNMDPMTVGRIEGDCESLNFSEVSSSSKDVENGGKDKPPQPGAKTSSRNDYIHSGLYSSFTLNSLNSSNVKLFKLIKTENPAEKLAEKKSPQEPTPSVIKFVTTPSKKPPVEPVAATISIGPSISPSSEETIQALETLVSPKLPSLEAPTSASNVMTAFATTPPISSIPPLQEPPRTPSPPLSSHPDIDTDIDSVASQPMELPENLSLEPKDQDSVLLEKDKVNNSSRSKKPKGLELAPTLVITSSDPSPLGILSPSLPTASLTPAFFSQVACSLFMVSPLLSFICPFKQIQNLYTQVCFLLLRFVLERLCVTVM
How it was run: as §1

ETV1 = ETV1 (Homo sapiens, UniProt P50549 1-477)
ETV1, sequence (P50549 whole entry): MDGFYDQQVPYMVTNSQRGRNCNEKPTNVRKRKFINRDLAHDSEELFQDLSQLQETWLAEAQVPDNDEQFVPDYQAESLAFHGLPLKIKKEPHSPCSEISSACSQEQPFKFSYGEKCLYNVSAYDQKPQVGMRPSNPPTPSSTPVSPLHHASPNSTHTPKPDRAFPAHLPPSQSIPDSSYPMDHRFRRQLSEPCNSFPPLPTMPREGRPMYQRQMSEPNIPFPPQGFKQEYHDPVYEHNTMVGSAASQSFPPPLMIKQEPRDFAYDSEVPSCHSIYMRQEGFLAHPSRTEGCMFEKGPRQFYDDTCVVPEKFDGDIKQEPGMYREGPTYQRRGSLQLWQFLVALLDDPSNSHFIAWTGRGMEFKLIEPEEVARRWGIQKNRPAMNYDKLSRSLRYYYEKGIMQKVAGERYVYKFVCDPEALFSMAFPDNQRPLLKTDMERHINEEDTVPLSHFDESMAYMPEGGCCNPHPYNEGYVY
How it was run: as §1

SPDEF = target: T8, SPDEF (Homo sapiens, UniProt O95238 1-335)
T8 sequence: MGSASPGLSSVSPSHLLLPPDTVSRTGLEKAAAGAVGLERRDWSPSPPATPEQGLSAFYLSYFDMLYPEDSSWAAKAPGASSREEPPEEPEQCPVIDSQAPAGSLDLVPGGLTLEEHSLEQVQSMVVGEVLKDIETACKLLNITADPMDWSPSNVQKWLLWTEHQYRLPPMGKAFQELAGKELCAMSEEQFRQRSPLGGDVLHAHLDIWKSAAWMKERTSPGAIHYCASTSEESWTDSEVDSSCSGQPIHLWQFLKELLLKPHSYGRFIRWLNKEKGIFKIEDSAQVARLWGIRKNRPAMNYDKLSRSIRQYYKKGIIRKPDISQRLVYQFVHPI
How it was run: as §1

GABPA = target: T9, GABPA (Homo sapiens, UniProt Q06546 1-454)
T9 sequence: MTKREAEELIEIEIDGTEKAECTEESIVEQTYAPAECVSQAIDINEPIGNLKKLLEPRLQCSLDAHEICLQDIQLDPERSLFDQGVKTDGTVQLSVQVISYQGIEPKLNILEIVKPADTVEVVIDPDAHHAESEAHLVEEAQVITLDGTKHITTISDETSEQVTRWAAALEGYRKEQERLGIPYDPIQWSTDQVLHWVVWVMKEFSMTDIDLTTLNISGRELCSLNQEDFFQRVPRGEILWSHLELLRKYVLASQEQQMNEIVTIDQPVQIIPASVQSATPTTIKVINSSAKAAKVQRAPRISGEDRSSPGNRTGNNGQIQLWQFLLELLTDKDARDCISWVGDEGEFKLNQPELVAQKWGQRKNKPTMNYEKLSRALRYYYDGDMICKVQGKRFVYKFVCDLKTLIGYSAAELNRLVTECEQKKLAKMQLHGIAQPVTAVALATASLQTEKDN
How it was run: as §1

ELF4 = ELF4 (Homo sapiens, UniProt Q99607 1-663)
ELF4, sequence (Q99607 whole entry): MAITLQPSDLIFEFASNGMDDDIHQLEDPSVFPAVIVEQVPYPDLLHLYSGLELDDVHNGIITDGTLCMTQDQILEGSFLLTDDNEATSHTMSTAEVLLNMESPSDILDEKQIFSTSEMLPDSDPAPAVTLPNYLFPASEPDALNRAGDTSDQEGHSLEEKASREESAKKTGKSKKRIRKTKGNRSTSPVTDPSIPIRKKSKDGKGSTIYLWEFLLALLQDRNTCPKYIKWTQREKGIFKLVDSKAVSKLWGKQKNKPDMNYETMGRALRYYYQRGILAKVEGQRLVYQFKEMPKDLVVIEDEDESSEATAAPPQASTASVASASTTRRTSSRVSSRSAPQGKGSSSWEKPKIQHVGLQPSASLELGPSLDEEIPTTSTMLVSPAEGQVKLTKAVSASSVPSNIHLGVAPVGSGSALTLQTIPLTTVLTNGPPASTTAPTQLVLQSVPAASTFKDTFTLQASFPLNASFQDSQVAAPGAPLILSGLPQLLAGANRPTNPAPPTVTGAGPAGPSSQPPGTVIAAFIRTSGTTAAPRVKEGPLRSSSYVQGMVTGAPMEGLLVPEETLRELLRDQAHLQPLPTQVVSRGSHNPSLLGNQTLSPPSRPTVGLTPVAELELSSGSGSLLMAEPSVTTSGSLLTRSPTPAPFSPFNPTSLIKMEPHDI
How it was run: as §1

ETV3L = target: T10, ETV3L (Homo sapiens, UniProt Q6ZN32 1-361)
T10 sequence: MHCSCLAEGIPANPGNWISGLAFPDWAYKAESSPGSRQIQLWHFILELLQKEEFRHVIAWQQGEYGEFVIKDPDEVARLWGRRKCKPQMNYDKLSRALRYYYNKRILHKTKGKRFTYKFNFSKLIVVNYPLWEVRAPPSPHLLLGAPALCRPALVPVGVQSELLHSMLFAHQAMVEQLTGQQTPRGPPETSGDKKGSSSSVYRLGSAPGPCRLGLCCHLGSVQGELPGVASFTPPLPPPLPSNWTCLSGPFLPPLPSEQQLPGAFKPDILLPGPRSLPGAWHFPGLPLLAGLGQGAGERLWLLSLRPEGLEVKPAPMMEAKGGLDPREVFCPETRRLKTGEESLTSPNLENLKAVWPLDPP
How it was run: as §1

ETV7 = target: T11, ETV7 (Homo sapiens, UniProt Q9Y603 1-341)
T11 sequence: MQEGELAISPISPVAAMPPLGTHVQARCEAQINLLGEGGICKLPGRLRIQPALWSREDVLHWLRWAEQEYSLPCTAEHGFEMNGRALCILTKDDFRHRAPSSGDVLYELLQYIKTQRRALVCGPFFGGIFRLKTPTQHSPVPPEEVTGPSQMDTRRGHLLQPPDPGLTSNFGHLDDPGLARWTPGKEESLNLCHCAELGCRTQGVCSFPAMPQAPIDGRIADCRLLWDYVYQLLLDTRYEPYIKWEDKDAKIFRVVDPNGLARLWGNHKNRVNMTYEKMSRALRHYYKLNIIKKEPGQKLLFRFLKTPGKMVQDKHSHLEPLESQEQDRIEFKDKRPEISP
How it was run: as §1

ETV6 = ETV6 (Homo sapiens, UniProt P41212 1-452)
ETV6, sequence (P41212 whole entry): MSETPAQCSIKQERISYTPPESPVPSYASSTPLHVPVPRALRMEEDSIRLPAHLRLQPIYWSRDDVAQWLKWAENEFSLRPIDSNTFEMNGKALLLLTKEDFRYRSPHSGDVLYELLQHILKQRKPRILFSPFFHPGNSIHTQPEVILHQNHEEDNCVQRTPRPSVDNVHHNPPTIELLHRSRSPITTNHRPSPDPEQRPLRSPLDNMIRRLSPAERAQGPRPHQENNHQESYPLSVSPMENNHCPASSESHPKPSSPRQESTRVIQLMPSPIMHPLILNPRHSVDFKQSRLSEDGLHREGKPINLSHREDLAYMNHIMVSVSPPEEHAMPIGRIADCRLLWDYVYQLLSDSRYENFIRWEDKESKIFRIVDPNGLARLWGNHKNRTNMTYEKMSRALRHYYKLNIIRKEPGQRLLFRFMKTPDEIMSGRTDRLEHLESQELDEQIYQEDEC
How it was run: as §1

In the case of AGTTAC, the binding signal (ERG) is reported as 1 fold enrichment (6-mer frequency, TF over GST control), the binding signal (EHF) is reported as 1.02 fold enrichment (6-mer frequency, TF over GST control) and the binding signal (ELK3) is reported as 1.03 fold enrichment (6-mer frequency, TF over GST control). For the same sequence, the binding signal (ETV5) was 1.05 fold enrichment (6-mer frequency, TF over GST control), the binding signal (SPIC) was 1.1 fold enrichment (6-mer frequency, TF over GST control) and the binding signal (ERF) was 1.01 fold enrichment (6-mer frequency, TF over GST control).
GTACCA was tested, and the binding signal (ELK1) was 1.04 fold enrichment (6-mer frequency, TF over GST control), the binding signal (ELF1) was 1.01 fold enrichment (6-mer frequency, TF over GST control) and the binding signal (SPIB) was 1.02 fold enrichment (6-mer frequency, TF over GST control). For the same sequence, the binding signal (ETV5) was 1.07 fold enrichment (6-mer frequency, TF over GST control), the binding signal (ELK4) was 1.09 fold enrichment (6-mer frequency, TF over GST control) and the binding signal (ETV1) was 1 fold enrichment (6-mer frequency, TF over GST control). For the same sequence, the binding signal (ERF) was 1.04 fold enrichment (6-mer frequency, TF over GST control) and the binding signal (SPDEF) was 1 fold enrichment (6-mer frequency, TF over GST control).
With GTGCCC the binding signal (GABPA) was 1.01 fold enrichment (6-mer frequency, TF over GST control), the binding signal (ERG) was 1.08 fold enrichment (6-mer frequency, TF over GST control) and the binding signal (ETV5) was 1.08 fold enrichment (6-mer frequency, TF over GST control). For the same sequence, the binding signal (ELF4) was 1.03 fold enrichment (6-mer frequency, TF over GST control), the binding signal (ELK4) was 1.07 fold enrichment (6-mer frequency, TF over GST control) and the binding signal (ETV3L) was 1 fold enrichment (6-mer frequency, TF over GST control). For the same sequence, the binding signal (ETV7) was 1.01 fold enrichment (6-mer frequency, TF over GST control) and the binding signal (ETV6) was 1 fold enrichment (6-mer frequency, TF over GST control).
